# PubChem BioAssay (NCI)
# Compounds without any hit were thinned out: in the full panel of roughly 83,000, 20% have a hit.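 Testing used 96-well plates and a 48-hour single-concentration exposure. Example: -40 means 40% of the starting cells died.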 Values without a mark were called inactive. Calls of active or inactive are those of the source. How the source made its calls: active means growth percent below 10; inactive means the rest.
# System: HL-60(TB) leukemia
# Assay: NCI-60 one-dose screen, 48 h (100 = growth as untreated, 0 = no growth, -100 = all killed)
# Conditions: 10 µM unless noted
row,SMILES,growth
1,C(=C\c1ccccc1)/CN1CCN(C(c2ccccc2)c2ccccc2)CC1,85.3%
2,C[C@]12C[C@H](O)[C@H]3[C@@H](CCC4=CC(=O)CC[C@@]43C)[C@@H]1CC[C@@H]2C(=O)CO,81.8%
3,O=C1CN(CO)C(=O)CN1CO,107%
4,Nc1ncnc2c1c(C(F)(F)F)cn2[C@@H]1O[C@H](CO)[C@@H](O)[C@H]1O,-26.1% (active)
5,CCOc1cc(/C=N\NC(=O)N/N=C/c2ccc(O)c(OCC)c2)ccc1O,-22.2% (active)
6,COC(=O)c1c2c(c[n+]([O-])c1C)C(=O)C=C(NCc1ccccc1)C2=O,-49.4% (active)
7,O=S(=O)(O)c1ccc(F)cc1,93.8%
8,CCN(CC)S(=O)(=O)c1cccc([N+](=O)[O-])c1,95.5%
9,COc1cc(C2CC(c3cccc(Nc4ccncc4)c3)=NN2c2ccccc2)cc(OC)c1OC (stereo not given),-43.8% (active)
10,CCCCCCCC/C=C/CCCCCCCC1=NC(C)(C)CN1CCO,-61.5% (active)
11,C=C1C(=O)O[C@H]2[C@H]1CC/C(COC(=O)c1cc3cc(Cl)ccc3[nH]1)=C\CC[C@@]1(C)O[C@@H]21,-46% (active)
12,Cc1nc(N=C(N)N)nc2ccc3ccccc3c12,22.6%
13,CCOCC(=O)C(C#N)c1ccc(Cl)c(Cl)c1 (stereo not given),102%
14,COc1ccc(N2C(=O)C3c4[nH]c5ccc(OCc6ccccc6)cc5c4C4CCC(C(C)C)CC4C3C2=O)cc1 (stereo not given),68.9%
15,NCCNc1ccc2cc(-c3nc4ccccc4[nH]3)c(=O)oc2c1,80.1%
